TSHR antagonist = human thyrotropin receptor antagonism; 330,000 compounds, 0.2% hits; AID 504810; activity change, negative = inhibition, % at 11.5 µM; P16473; TSHR-expressing cells, TSH-stimulated cAMP HTRF, 2 h; active compounds read low;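 active = activity change below a set negative limit, meaning inhibition stronger than a set level, cut at about -70% in these data; inconclusive = activity change between two set negative limits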
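Read-out is FRET at 665 nm (cryptate excitation 337 nm) from a cryptate-tagged anti-cAMP antibody, competed by cell cAMP against cAMP-d2. Compounds are tested on freshly harvested TSHR cells challenged with 4nM TSH (EC80) for 2 hours at 37 deg C.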
PTHR1 ag = agonists of human PTHR1 parathyroid hormone receptor; Q03431; HEK293 GP2 PTHR1 cells, GloSensor cAMP luminescence, 1 h; Potency, µM (top dose mostly 115 µM), hits mostly activators; 410,000 compounds, 0.075% hits; AID 743266; note: nearly all actives have a fitted effect of over 55% in size
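HEK-293-derived GP2 cells expressing PTHR1 and a GloSensor cAMP reporter, 3,000/well, plated overnight, given luciferin plus IBMX (each 0.5 mM as added) for 1 h at 37 °C, then compound for 1 h at 37 °C. Luminescence was read after 15 min at room temperature.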
EPAC1 ag = activates human EPAC1 exchange factor; O95398; EPAC1 agonist qHTS, biochemical assay; response scale: 100% = response to 6.5 mM cAMP; Potency, µM (titrated, usually from 154 µM), usual class: activators; 360,000 compounds, 0.073% hits; AID 720707; note: nearly all actives have a fitted effect of over 60% in size
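Multi-concentration qHTS readout: loss of Rap1B-bound BODIPY-GDP fluorescence driven by 100 nM EPAC1 with excess GDP (50 uM), monitored kinetically at room temperature; agonist response expressed relative to 6.5 mM cAMP.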
EPAC1 antag = antagonists of human EPAC1. O95398. EPAC1 GEF assay, Rap1b-BODIPY-GDP exchange fluorescence. Potency, µM (highest dose often 115 µM), actives largely listed as inhibitors. 360,000 compounds, 0.14% hits. AID 720709; note: nearly all actives have a fitted effect of over 50% in size
EPAC2 ag = agonists of human EPAC2 (RAPGEF4) | AID 720711 | Q8WZA2 | 360,000 compounds, 0.079% hits | EPAC2 activation, biochemical qHTS; response scale: 100% = 6.5 mM cAMP response | Potency, µM (doses to about 154 µM), usual class: activators; note: nearly all actives have a fitted effect of over 50% in size
Target sequence (Q8WZA2 whole entry, looked up): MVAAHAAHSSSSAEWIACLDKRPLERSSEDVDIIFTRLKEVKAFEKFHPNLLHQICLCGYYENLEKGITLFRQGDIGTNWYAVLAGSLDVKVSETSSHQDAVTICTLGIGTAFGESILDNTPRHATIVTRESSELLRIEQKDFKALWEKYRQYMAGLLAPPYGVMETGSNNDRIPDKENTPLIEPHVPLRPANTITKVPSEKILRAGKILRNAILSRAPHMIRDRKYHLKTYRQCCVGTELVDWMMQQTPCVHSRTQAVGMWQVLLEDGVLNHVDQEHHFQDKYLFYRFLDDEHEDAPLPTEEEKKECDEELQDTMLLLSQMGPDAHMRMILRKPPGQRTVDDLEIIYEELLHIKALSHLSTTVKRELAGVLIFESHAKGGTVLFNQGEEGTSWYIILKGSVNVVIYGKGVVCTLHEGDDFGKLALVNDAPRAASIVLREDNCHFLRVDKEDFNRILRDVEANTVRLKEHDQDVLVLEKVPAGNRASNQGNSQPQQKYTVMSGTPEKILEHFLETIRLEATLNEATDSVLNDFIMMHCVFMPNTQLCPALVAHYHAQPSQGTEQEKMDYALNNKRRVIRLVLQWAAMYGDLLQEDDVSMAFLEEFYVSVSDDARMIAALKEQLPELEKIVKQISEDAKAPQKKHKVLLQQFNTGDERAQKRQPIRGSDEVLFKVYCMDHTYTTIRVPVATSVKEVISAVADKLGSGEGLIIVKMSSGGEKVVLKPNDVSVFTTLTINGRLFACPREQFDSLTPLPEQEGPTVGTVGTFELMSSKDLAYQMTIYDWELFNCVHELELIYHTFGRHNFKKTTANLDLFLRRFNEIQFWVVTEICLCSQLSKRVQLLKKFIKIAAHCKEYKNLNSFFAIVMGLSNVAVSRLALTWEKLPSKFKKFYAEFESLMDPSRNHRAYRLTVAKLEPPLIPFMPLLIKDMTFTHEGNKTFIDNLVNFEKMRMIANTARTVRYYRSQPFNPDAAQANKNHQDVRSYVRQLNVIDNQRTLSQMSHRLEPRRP
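Each well held 100 nM EPAC2, 250 nM RAP1B-BODIPY-GDP and 50 uM GDP. Fluorescence, read at 5-min intervals to 30 min, was referenced to a 6.5 mM cAMP positive control.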
EPAC2 antagonist = antagonists of human EPAC2. Q8WZA2. EPAC2 GEF exchange of Rap1B-BODIPY-GDP, fluorescence. Potency, µM (doses to about 114 µM), usual class: inhibitors. 360,000 compounds, 0.18% hits. AID 720708; note: nearly all actives have a fitted effect of over 45% in size
Of the large screens only hits and unclear results are named; the others gave an inactive call. Most compounds without a hit are left out; they make up all but 0.5% or so of the library. Unless noted, calls come from the whole dose curve; as a rule, active = well fitted curve in the direction sought with a large enough effect; inconclusive = small, poorly fitted or top-dose-only effect, or another doubt; inactive = no such curve, though single readings can be large; an effect the other way counts as inactive or inconclusive.

O=C1CSC(=S)N1/N=C/c1ccc(O)c(O)c1O	EPAC1 antag 25.1µM
COc1ccccc1C(C(=O)c1ccccc1)c1ccc2ccccc2c1 (stereo not drawn)	none (no result: TSHR antagonist)
CSc1nc(C)cc(C)c1S(=O)(=O)c1ccccc1C	EPAC2 antagonist 35.5µM
CSC1=NSC2=NC(=O)/C(=C\c3coc4ccccc4c3=O)C(=N)N12	TSHR antagonist -91, EPAC1 ag 63µM, EPAC2 ag inconclusive
O=C(CS(=O)(=O)c1ccccc1)c1cc2cc(F)ccc2oc1=O	EPAC1 antag inconclusive, EPAC2 antagonist 50.1µM
Cc1ccc(NS(=O)(=O)c2cc(Br)cnc2N)c(Cl)c1	none
CCOc1ccc(CNS(=O)(=O)c2ccc(-c3cc(C(F)(F)F)on3)s2)cc1	none (no result: TSHR antagonist, EPAC1 ag, EPAC1 antag, EPAC2 ag, EPAC2 antagonist)
CCCN1CCN(CCCNC(=O)Cn2nc(C)n3c(cc4cc(OC)ccc43)c2=O)CC1	TSHR antagonist -88
Nc1ccc(-c2nc3ccc(N)cc3[nH]2)cc1	EPAC1 antag inconclusive
O=S(=O)(Nc1ccc(O)c(Sc2nc3ccccc3s2)c1)c1cc(Cl)ccc1Cl	none (no result: TSHR antagonist, EPAC1 ag, EPAC1 antag, EPAC2 ag, EPAC2 antagonist)
N#Cc1ccccc1Cn1c(SCC(=O)NCc2ccccc2)nc2ccccc21	none (no result: TSHR antagonist, EPAC1 ag, EPAC1 antag, EPAC2 ag, EPAC2 antagonist)
COc1ccc(S(=O)(=O)N(C)C[C@@H]2OCCCC[C@H](C)Oc3ccc(NC(=O)Nc4ccc(C(F)(F)F)cc4)cc3C(=O)N([C@H](C)CO)C[C@H]2C)cc1	EPAC1 antag inconclusive (no result: TSHR antagonist)
CCN1CCN(Cc2c(O)ccc3c2O/C(=C\C=C\c2ccccc2)C3=O)CC1	EPAC1 ag 100µM, EPAC2 ag inconclusive
N#Cc1cc([N+](=O)[O-])c2sc(C(N)=O)[n+]([O-])c2c1	none (no result: PTHR1 ag, EPAC1 ag, EPAC1 antag, EPAC2 ag, EPAC2 antagonist)
COc1cc2c(cc1OC)-c1cc(NC3CCCCCCC3)nc(=O)n1CC2	none
O=C1c2cccc3cc([N+](=O)[O-])cc(c23)C(=O)N1/N=C/c1ccc(O)cc1O	EPAC1 antag 79µM
Oc1ccc(CNc2cccc(F)c2F)c2cccnc12	none (no result: PTHR1 ag, EPAC1 ag, EPAC1 antag, EPAC2 ag, EPAC2 antagonist)
C#CCOc1nc(C)cc(C)c1S(=O)(=O)c1ccccc1C	EPAC2 antagonist 28.2µM
CCC(C(=O)NC1CCCC1)N(C(=O)c1snc(C(N)=O)c1N)c1ccc(OC)c(OC)c1 (stereo not drawn)	none
CCN(c1ccc(C(=O)CN2C(=O)NC3(CCOc4ccccc43)C2=O)cc1)S(C)(=O)=O (stereo not drawn)	none
O=C(NC1CCCC1)c1cccc2c1C(=O)c1ccc(N3CCCCC3)cc1S2(=O)=O	EPAC1 ag inconclusive, EPAC2 ag 56µM
O=C(O)/C=C/c1ccc([N+](=O)[O-])o1	none
COc1cccc(-c2nc(CS(=O)(=O)CC(=O)NC3CCCCCC3)c(C)o2)c1	TSHR antagonist -97.0
Cn1c(=O)c(Nc2ccc(Cl)cc2)c2c3c(cccc31)C(=O)c1ccccc1-2	EPAC1 ag inconclusive, EPAC2 ag 112µM
O=[N+]([O-])c1cc(-c2ccccc2)cc([N+](=O)[O-])c1O	EPAC1 antag inconclusive, EPAC2 antagonist 56.2µM (no result: TSHR antagonist)
CCC(=O)N1CCc2cc(S(=O)(=O)NC(C(=O)NCCc3cccc(C)c3)C(C)C)ccc21 (stereo not drawn)	none (no result: TSHR antagonist, EPAC1 ag, EPAC1 antag, EPAC2 ag, EPAC2 antagonist)
O=C(Cn1c(C(=O)N2CCN(C3CCCCC3)CC2)cc2sccc21)c1ccccc1	none
O=C(CSc1nc2ccccc2o1)N/N=C/c1ccc(O)c(O)c1	EPAC1 antag 50µM
COCCn1c(-c2ccc(OC)cc2)c(-c2ccc(OC)cc2)oc1=O	EPAC2 antagonist 35.5µM
CCC1(c2ccccc2)NC(=O)N(CC(=O)Nc2ccc(OC)nc2)C1=O (stereo not drawn)	EPAC1 ag 100µM, EPAC2 ag inconclusive
COc1ccc(CCn2c(=N)c(S(=O)(=O)c3ccc(C)cc3)cc3c(=O)n4ccccc4nc32)cc1	EPAC2 antagonist 89.1µM
CCCCOc1ccc(C(C)NC(=O)CN2C(=O)CSc3ccc(S(=O)(=O)N4CCOCC4)cc32)cc1 (stereo not drawn)	none (no result: TSHR antagonist, EPAC1 ag, EPAC1 antag, EPAC2 ag, EPAC2 antagonist)
O=C(OCc1ccccc1)c1c(-c2ccccc2)oc2c1C(OCCO)CCC2 (stereo not drawn)	EPAC1 antag inconclusive, EPAC2 antagonist inconclusive (no result: TSHR antagonist)
COc1ccc(/C=N/Nc2ccc(C(=O)O)cc2)cc1Br	EPAC2 antagonist 56.2µM
CNC(=O)c1c(NC(=O)C2=COCCO2)sc2c1CCN(C(=O)OC)C2	none
COc1ccc(OC)c2c1C(=O)C(Cl)=C(Cl)C2=O	TSHR antagonist -103.4
CCC(C)Oc1nc(C)cc(C)c1S(=O)(=O)c1ccccc1C (stereo not drawn)	none
Cc1noc(/C=C/c2cccnc2)c1[N+](=O)[O-]	none
O=C(O)c1ccc2c(c1)C(=O)N(c1cccc3ccccc13)C2=O	none
COc1ccccc1/C=C/C=C1\Oc2c(ccc(O)c2CN2CCN(CCO)CC2)C1=O	EPAC1 ag 100µM, EPAC2 ag inconclusive
C[C@@]12C(=O)Nc3cc(F)ccc3C(=O)N1[C@H]1c3cc(Br)ccc3OC[C@@H]1[C@@H]2c1ccccc1	EPAC2 ag 79µM
COc1ccccc1N1CCN(c2ccc3c(c2)S(=O)(=O)c2cccc(C(=O)NCC4CC4)c2C3=O)CC1	EPAC1 antag 22µM, EPAC2 antagonist inconclusive (no result: TSHR antagonist)
CCOc1cc(/C=C/c2ccc3cccc([N+](=O)[O-])c3n2)cc(Cl)c1O	TSHR antagonist -72.4
O=C1S/C(=C\C=C\c2ccco2)C(=O)N1c1ccc(O)cc1	none
Nc1ncc(Br)cc1S(=O)(=O)Nc1cc(C(F)(F)F)cc(C(F)(F)F)c1	TSHR antagonist inconclusive, EPAC1 antag inconclusive, EPAC2 antagonist 16µM
O=C(O)c1ccc(COc2ccccc2/C=C2/NC(=O)N(c3cccc(Cl)c3)C2=O)cc1	EPAC1 ag 89µM, EPAC1 antag inconclusive, EPAC2 antagonist inconclusive
O=S(=O)(Nc1cccc(-n2cnnn2)c1)c1ccccc1C(F)(F)F	TSHR antagonist -136
CN1C(=O)c2ccccc2Sc2ccc(NC(=O)COc3ccc(Cl)cc3)cc21	none (no result: TSHR antagonist, EPAC1 ag, EPAC1 antag, EPAC2 ag, EPAC2 antagonist)
O=C(Nc1nc(-c2ccccc2)cs1)c1ccc(N2CCOCC2)c([N+](=O)[O-])c1	TSHR antagonist -101
CCN(CC)CCCNC(=O)c1ccc2c(c1)N(Cc1c(F)cccc1Cl)C(=O)c1ccccc1S2	none (no result: TSHR antagonist, EPAC1 ag, EPAC1 antag, EPAC2 ag, EPAC2 antagonist)
Cc1ccc2nc(NC(=O)C3CCN(S(=O)(=O)c4cc([N+](=O)[O-])ccc4Cl)CC3)sc2c1	none
O=C(Cn1c(C(=O)N2CCc3ccccc3C2)cc2sccc21)c1ccccc1	PTHR1 ag 22.4µM
CCOC(=O)[C@H]1[C@H]2COc3ccc(C)cc3[C@@H]2N2C(=O)c3ccc(F)cc3NC(=O)[C@@]12C	none
COc1ccccc1N1N=C(C(=O)c2ccccc2)C2C(=O)N(c3ccc(Br)cc3)C(=O)C21 (stereo not drawn)	PTHR1 ag inconclusive, EPAC1 ag inconclusive, EPAC1 antag inconclusive, EPAC2 antagonist 45µM

Screening data deposited in PubChem by National Center for Advancing Translational Sciences (NCATS).
